# Reference: PubChem BioAssay (NCI)
# Compounds without any hit were thinned out: in the full panel of roughly 79,000, 15% have a hit. A number with no mark means an inactive call. The source made the active and inactive calls. Rule as the data show it: active = growth inhibition above about 70%; inactive = the rest.
# Assay: NCI Yeast Anticancer Drug Screen. Data for the rad18 strain (AID 177)
# Conditions: S. cerevisiae rad18 mutant growth inhibition, active compounds read high
# Experimental: Growth inhibition of yeast strains with defined genetic alterations is measured as a screen for potential anti-cancer activity. Selected strains with alterations in DNA damage repair or cell cycle control were exposed to compounds and growth inhibition was measured relative to vehicle treated controls. The strain used in this assay is rad18
SMILES,growth inhibition (at 1.2 µM) [%],growth inhibition (at 3.7 µM) [%],growth inhibition (at 11.0 µM),growth inhibition (at 33.0 µM),growth inhibition (at 100.0 µM)
C[CH2][Sn]1([CH2]C)[O]C2C(O)OC(CO)C(O)C2[O]1 (stereo not given),11,0,8%,23%,73% (active)
O=C1c2ccccc2C(=O)C(Cl)C1Cl (stereo not given),1,10,91% (active),99% (active),99% (active)
Cc1ccc2nc3sc(=O)sc3nc2c1,29,56,99% (active),98% (active),97% (active)
Oc1c(Br)cc(Br)cc1Br,7,1,3%,32%,88% (active)
Br[Se]c1ccccn1,1,65,96% (active),98% (active),98% (active)
CC1CCCN(CCc2ccccc2)CC1 (stereo not given),3,7,15%,12%,16%
S=C1NC2(CCCCC2)NC12CCCCC2,-3,-1,15%,24%,7%
CCCCN(CCCC)CC(C(C)=O)C(c1ccccc1)c1c(O)c2ccccc2oc1=O (stereo not given),-3,-9,-10%,-12%,-8%
